From PubChem BioAssay (NCATS)
Inconclusive results are not listed. Entries that show only a call come without a potency. Active and inactive are the calls of the source. The call rests on the fitted dose curve; in most records, active means well fitted curve in the direction sought with a large enough effect; inconclusive means small, poorly fitted or top-dose-only effect, or another doubt; inactive means no such curve, though single readings can be large; an effect the other way counts as inactive or inconclusive.

Assays:
[1] = biological target: Aldehyde dehydrogenase, mitochondrial (Homo sapiens) (UniProt P05091); experiment: qHTS for Inhibitors of the Aldehyde Dehydrogenase Family (ALDH2) Primary screen (AID 2061308); further: nearly all actives have a fitted effect of over 55% in size
[2] = biological target: Retinaldehyde dehydrogenase 3 (Homo sapiens) (UniProt P47895); experiment: qHTS for Inhibitors of the Aldehyde Dehydrogenase Family (ALDH1A3) Primary screen (AID 2061315)

CN(C)CCCN1CCCN(C(=O)c2cccc(-c3cc(O)c4ncccc4c3)c2)C1
Potency [1]: inactive | Potency [2]: inactive

O=C(OCC#CCSc1nnc(-c2cccc3ccccc23)o1)c1ccc(Cl)c(C(F)(F)F)c1
Potency [1]: inactive | Potency [2]: inactive

COc1cccc(-c2nnc3n2N=C(c2c(OC)cccc2OC)CS3)c1
Potency [1]: inactive | Potency [2]: inactive

S=C(NCCCNc1ccc(Br)cn1)NCCCc1cnc[nH]1
Potency [1]: inactive | Potency [2]: inactive

CC(=O)Nc1sc2c(c1-c1ccc3c(c1)OCO3)CCNC2
Potency [1]: inactive | Potency [2]: inactive

Cc1cc(C)nc(NC(=S)N2CCN(c3ccc(NS(C)(=O)=O)nn3)CC2)c1
Potency [1]: inactive | Potency [2]: inactive

N#Cc1ccc(NS(=O)(=O)c2ccc(NC(=O)Cc3ccc(Cl)c(Cl)c3)cc2)cc1
Potency [1]: inactive | Potency [2]: inactive

CN1CCOc2cc(S(=O)(=O)N3CCN(S(=O)(=O)c4c(F)cccc4F)CC3)cnc21
Potency [1]: inactive | Potency [2]: inactive

CCn1c(-c2nonc2N)nc2c(C#CC(C)(C)O)ncc(OCC3CCCNC3)c21 (stereo unspecified)
Potency [1]: inactive | Potency [2]: inactive

Cc1ccc(S(=O)(=O)N(C)c2ccccc2C(=O)Nc2nc(-c3ccccc3)cs2)cc1
Potency [1]: inactive | Potency [2]: inactive

O=C(CNC(=O)C1CCCC1)OC(C(=O)Nc1cc(C(F)(F)F)ccc1Cl)c1ccccc1 (stereo unspecified)
Potency [1]: inactive | Potency [2]: inactive

CCOC(=O)c1ccoc1-c1ccc2ncnc(NCc3ccc(C)o3)c2c1
Potency [1]: inactive | Potency [2]: inactive

O=C(OCC#CCSc1nnc(-c2cccc3ccccc23)o1)C1CCC1
Potency [1]: inactive | Potency [2]: inactive

c1coc(-c2ccc3ncnc(NCc4cccs4)c3c2)c1
Potency [1]: inactive | Potency [2]: inactive

CC(C)CCCCC(=O)N[C@@H](CO)C(=O)N[C@@H](CC(C)C)C(=O)[C@@]1(CO)CO1
Potency [1]: inactive | Potency [2]: inactive

CC(C)c1ccc(=O)n(CC(=O)NCCc2ccccc2)n1
Potency [1]: inactive | Potency [2]: inactive

CC(C)O[C@@H]1O[C@H](CO)[C@@H](O)[C@H](O)[C@H]1O
Potency [1]: inactive | Potency [2]: inactive

Cc1cc(-c2nnc3n2CCCCC3)c(C)n1-c1cccc(Cl)c1
Potency [1]: inactive | Potency [2]: inactive

COc1ccc(OC)c(-c2nnc3n2N=C(c2ccc(OC)c(OC)c2)CS3)c1
Potency [1]: inactive | Potency [2]: inactive

CCOC(=O)c1ccoc1-c1ccc2ncnc(NCc3csc(C)n3)c2c1
Potency [1]: inactive | Potency [2]: inactive

Cc1cc(C)nc(NC(=S)N2CCN(c3ccc(Cl)c(Cl)c3Cl)CC2)c1
Potency [1]: inactive | Potency [2]: inactive

Fc1cc(Nc2nc(-c3ccncc3)nc3ccccc23)ccc1OCC(F)(F)F
Potency [1]: inactive | Potency [2]: inactive

Cc1cc(NS(=O)(=O)c2ccc(NC(=O)CCc3ccc(Cl)c(Cl)c3)cc2)no1
Potency [1]: inactive | Potency [2]: inactive

CNc1oc(-c2cccs2)nc1C#N
Potency [1]: inactive | Potency [2]: inactive

O=[S+]([O-])(NC[C@H]1CCC[C@H](CN[S+](=O)([O-])c2c(F)cccc2F)C1)c1ccc2c(c1)OCCO2
Potency [1]: inactive | Potency [2]: inactive

Cc1cc(C)cc(N2CCN(C(=S)Nc3cc(C)cc(C)n3)CC2)c1
Potency [1]: inactive | Potency [2]: inactive

N#Cc1ccc(-c2csc(N3CCC(C(N)=O)CC3)n2)cc1
Potency [1]: inactive | Potency [2]: inactive

C(#Cc1cccs1)c1cccnc1
Potency [1]: inactive | Potency [2]: inactive

CC(=O)Nc1sc2c(c1-c1ncco1)CCNC2
Potency [1]: inactive | Potency [2]: inactive

O=S(=O)(Nc1nccs1)c1ccc(NCc2cccc(Cl)c2O)cc1
Potency [1]: inactive | Potency [2]: inactive

FC(F)(F)c1ccccc1-c1nc(NCc2ccc(Br)cc2)c2ccccc2n1
Potency [1]: inactive | Potency [2]: inactive

Cc1cc(-c2nnc3n2CCCCC3)c(C)n1-c1ccc(C#N)cc1
Potency [1]: inactive | Potency [2]: inactive

Cc1cc(-c2ccccc2)n2ncc(C(=O)Nc3ccc(Cl)c(Cl)c3)c2n1
Potency [1]: inactive | Potency [2]: inactive

OCc1ccnc(NC(=S)N2CCN(c3cccc(C(F)(F)F)c3)CC2)c1
Potency [1]: inactive | Potency [2]: inactive

Cc1cccc(C(=O)NCC(=O)OC(C(=O)Nc2cc(C(F)(F)F)ccc2Cl)c2ccccc2)c1 (stereo unspecified)
Potency [1]: inactive | Potency [2]: inactive

Cc1ccc(C2=NN(CC(=O)N(C)C(C)c3ccco3)C(=O)C2)cc1 (stereo unspecified)
Potency [1]: inactive | Potency [2]: inactive

Fc1cnc(-c2ccccc2C(F)F)nc1NCC1CCN(c2cnccn2)C1 (stereo unspecified)
Potency [1]: inactive | Potency [2]: inactive

COc1ccccc1NS(=O)(=O)c1ccc2c(c1)CCC(=O)N2
Potency [1]: inactive | Potency [2]: inactive

CCN(Cc1sccc1C)c1ncnc2ccc(-c3ccc4c(c3)OCO4)cc12
Potency [1]: inactive | Potency [2]: inactive

COC(=O)c1ccccc1S(=O)(=O)Nc1ccc(OC)cc1
Potency [1]: inactive | Potency [2]: inactive

CCCc1cc(C)n(C)c(=O)c1CN(C)C(=O)c1cc(-c2ccc(N3CCN(C(C)C)CC3)nc2)cc2c1cnn2C(C)C
Potency [1]: inactive | Potency [2]: inactive

CONC(=O)C[C@@H](C#N)NC(=O)[C@@H]1CCCN1C(=O)[C@@H](NC(=O)c1ccc(N)c(Cl)c1)C(C)(C)C
Potency [1]: inactive | Potency [2]: inactive

O=C(CSc1nnc(-c2cccc(S(=O)(=O)N3CCCC3)c2)n1-c1ccccc1)Nc1ccc(Cl)cc1
Potency [1]: inactive | Potency [2]: inactive

FC(F)(F)c1cccc(CSc2nc3ncc(Br)cc3[nH]2)c1
Potency [1]: inactive | Potency [2]: inactive

Cc1cccc(-n2cnc3cc(C(=O)N4CCCC(C(F)(F)F)C4)ccc32)c1 (stereo unspecified)
Potency [1]: inactive | Potency [2]: inactive

COc1cnccc1-c1nc(Nc2ccc(F)c(F)c2)c2ccccc2n1
Potency [1]: inactive | Potency [2]: inactive

CC(C)(C)c1cccc(NC(=O)Nc2nnc(-c3ccncc3)s2)c1
Potency [1]: inactive | Potency [2]: inactive

Cc1cn([C@H]2C[C@H](N[S+](=O)([O-])Cc3cc(Cl)cc(Cl)c3)[C@@H](CO)O2)c(=O)[nH]c1=O
Potency [1]: inactive | Potency [2]: inactive

CCCn1c(C)nc2c(NCCO)nc(C)nc21
Potency [1]: inactive | Potency [2]: inactive

O=C1c2ccccc2C(=O)N1c1cccnc1
Potency [1]: inactive | Potency [2]: inactive

O=C(NCCc1ccc2c(c1)OCO2)c1cc2sccc2[nH]1
Potency [1]: inactive | Potency [2]: inactive

Fc1ccccc1-c1nnc2n1N=C(c1ccc(OC(F)F)c(OCC3CC3)c1)CS2
Potency [1]: inactive | Potency [2]: inactive

N#Cc1c(-c2ccc(OCCOCCOCCN)cc2)no[n+]1[O-]
Potency [1]: inactive | Potency [2]: inactive

Cc1ccc(S(=O)(=O)Nc2cnccc2C(=O)Nc2nc(-c3ccc(Cl)c(Cl)c3)cs2)cc1
Potency [1]: inactive | Potency [2]: inactive

Cc1ccc(NS(=O)(=O)c2ccc3c(c2)oc(=O)n3C)cc1C
Potency [1]: inactive | Potency [2]: inactive

CCc1nnc(NS(=O)(=O)c2ccc(NC(=S)NC(=O)/C=C/c3ccc(F)cc3)cc2)s1
Potency [1]: inactive | Potency [2]: inactive

O=C(Cc1nnc(-c2cc3ccccc3[nH]2)s1)Nc1cc(C(F)(F)F)ccc1Cl
Potency [1]: inactive | Potency [2]: inactive

COc1cccc(CNc2ccc(S(=O)(=O)Nc3cc(C)on3)cc2)c1O
Potency [1]: inactive | Potency [2]: inactive

COc1c(Cl)cccc1NC(=O)c1c(NC(=O)Cc2ccccc2)sc2c1CCCC2
Potency [1]: inactive | Potency [2]: inactive

CC1=CC2/C=C(\C)CCC(O)C(=O)C(O)CC(=O)C23C(=O)NC(CC(C)C)C3C1C (stereo unspecified)
Potency [1]: inactive | Potency [2]: inactive

Cc1cccc(S(=O)(=O)N2CCN(S(=O)(=O)c3ccc4c(c3)OCCO4)CC2)c1
Potency [1]: inactive | Potency [2]: inactive

O=C1CC(c2ccccc2)CC2=C1C1(CCCCC1)N=C(Nc1nc3ccccc3o1)N2 (stereo unspecified)
Potency [1]: inactive | Potency [2]: inactive

COc1ccc(C2c3c(nc(Cc4ccccc4)[nH]c3=O)Oc3ccc4ccccc4c32)cc1OC (stereo unspecified)
Potency [1]: inactive | Potency [2]: inactive

Cc1nc2ccc(Nc3nc(-c4ccncc4)nc4ccccc34)cc2s1
Potency [1]: inactive | Potency [2]: inactive

COc1cc(NS(=O)(=O)c2ccc(C)cc2)ccc1C(=O)Nc1nc(-c2ccccc2)cs1
Potency [1]: inactive | Potency [2]: inactive

CCOC(=O)CCCC(=O)Nc1ncnc2c1C(c1ccccc1)c1c(ccc3ccccc13)O2 (stereo unspecified)
Potency [1]: inactive | Potency [2]: inactive

CCC(OC(=O)c1ccc(S(C)(=O)=O)c([N+](=O)[O-])c1)C(=O)NC1C2CC3CC(C2)CC1C3 (stereo unspecified)
Potency [1]: inactive | Potency [2]: inactive

O=S(=O)(NC1CCN(S(=O)(=O)c2ccc3c(c2)OCCO3)CC1)c1c(F)cccc1F
Potency [1]: inactive | Potency [2]: inactive

Cc1cc2c(s1)c1cnn(Cc3c(F)ccc(F)c3Cl)c(=O)c1n2C
Potency [1]: inactive | Potency [2]: inactive

Cc1cc(C)n2ncc(C(=O)NC(C)C)c2n1
Potency [1]: inactive | Potency [2]: inactive

CCOC(=O)C1CCN(C(=O)C(C)(C)NC(=O)Nc2ccc3c(c2)CCC3)CC1
Potency [1]: inactive | Potency [2]: inactive

O=C(CNC(=O)c1ccc(-c2ccccc2)cc1)OC(C(=O)Nc1cc(C(F)(F)F)ccc1Cl)c1ccccc1 (stereo unspecified)
Potency [1]: inactive | Potency [2]: inactive

COC(=O)c1ccc(O)c2ncc(-c3ccc(C(=O)N4CCN(C)CC4)cc3)cc12
Potency [1]: inactive | Potency [2]: inactive

COc1cc(F)c(S(=O)(=O)N2CCCN(S(=O)(=O)c3ccc(N)cc3)CC2)c(F)c1
Potency [1]: inactive | Potency [2]: inactive

O=C1CCc2cc(S(=O)(=O)Nc3cccnc3)ccc2N1
Potency [1]: inactive | Potency [2]: inactive

Nc1nc(Nc2cc(F)cc(F)c2)nc(NC2CCCC2)n1
Potency [1]: inactive | Potency [2]: inactive

Cc1cc2c(s1)c1cnn(Cc3ccc(C(=O)O)cc3)c(=O)c1n2C
Potency [1]: inactive | Potency [2]: inactive

Cc1cc(C)nc(NC(=S)N2CCN(c3ccc(Cl)c(Cl)c3)CC2)c1
Potency [1]: inactive | Potency [2]: inactive

O=C(CCc1ccccc1Br)NCCc1nc2ccccc2[nH]1
Potency [1]: inactive | Potency [2]: inactive

COc1ccc(NC(=O)CN2C(=O)N/C(=C\c3cccn3-c3ccc(C(=O)NC#N)cc3)C2=O)cc1
Potency [1]: inactive | Potency [2]: inactive

Cc1c(P(=S)(c2ccccc2)c2ccccc2)[n+]2ccccc2n1CCCCc1ccccc1
Potency [1]: inactive | Potency [2]: inactive

NC1(C(=O)NC(CCO)c2ccc(Cl)cc2)CCN(c2ncnc3[nH]ccc23)CC1 (stereo unspecified)
Potency [1]: inactive | Potency [2]: inactive

C=CC1C(OC2OC(CO)C(O)C(O)C2O)OC=C2C(=O)N3C(C(=O)O)Cc4c([nH]c5ccccc45)C3CC21 (stereo unspecified)
Potency [1]: inactive | Potency [2]: inactive
